The source of these data is PubChem BioAssay (NCATS).

Records with an inconclusive call do not appear. Values without a mark were called inactive. Activity calls are given as the source filed them. The call rests on the fitted dose curve.
Potency means the concentration at half of the fitted maximal effect.

The target in the experiment is Thyroid hormone receptor beta (Homo sapiens) (UniProt P10828). Description: qHTS assay for small molecule agonists of thyroid hormone receptor beta signaling (AID 588545). Conditions: TR-UAS-bla GripTite HEK 293, beta-lactamase ratio, agonist mode, 18 h; series mostly up to 76.7 µM; activation: at the top concentration. From the text: NIH Chemical Genomics Center [NCGC]
Thyroid hormone receptor beta (Homo sapiens), sequence (P10828 whole entry, looked up): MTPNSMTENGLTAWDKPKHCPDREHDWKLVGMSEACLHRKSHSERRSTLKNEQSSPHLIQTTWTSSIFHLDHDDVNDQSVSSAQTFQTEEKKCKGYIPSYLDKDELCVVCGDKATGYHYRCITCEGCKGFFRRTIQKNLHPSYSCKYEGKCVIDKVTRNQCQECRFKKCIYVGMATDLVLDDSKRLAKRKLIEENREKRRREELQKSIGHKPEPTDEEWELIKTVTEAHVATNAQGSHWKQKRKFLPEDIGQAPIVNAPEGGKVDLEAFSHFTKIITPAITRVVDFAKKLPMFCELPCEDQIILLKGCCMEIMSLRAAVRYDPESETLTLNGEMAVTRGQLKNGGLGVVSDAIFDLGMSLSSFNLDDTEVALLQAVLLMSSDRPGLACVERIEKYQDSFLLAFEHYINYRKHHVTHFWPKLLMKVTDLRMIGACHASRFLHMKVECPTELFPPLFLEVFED
U.S. Environmental Protection Agency [EPA]
National Institutes of Environmental Health Sciences [NIEHS]
National Toxicology Program [NTP]
Thyroid hormone receptor (TR) belongs to nuclear hormone receptor superfamily. There are two subtypes for TR: TR-alpha and TR-beta. TR-beta plays a major role in regulating plasma cholesterol levels and it mediates the biological activities of thyroid hormone. Screening environmental chemicals on TR-beta signaling will provide important information for the mechanism of compound action.
NCGC Assay Protocol Summary
Using a beta-lactamase reporter-gene under control of the TR response element, a cell-based assay [GeneBLAzer TR-UAS-bla-GripTite assay developed by Invitrogen] was used to measure TR-beta signaling in agonist mode. TR-UAS-bla-GripTite HEK 293 cells were used with assay medium containing 2% charcoal/dextran FBS, 0.1 mM NEAA and 1 mM sodium pyruvate. The assay was performed in clear bottom black Greiner 1536-well plates. T3 was used as a positive control in the screen. Library compounds were measured for their ability to stimulate the reporter gene activity. Compounds were screened in a titration series in 1536-well format. The fluorescence intensity (405 nm excitation, 460/530 nm emission) was measured using an EnVision plate reader. Data was normalized relative to T3 control (10 nM, 100%), and DMSO only wells (basal, 0%). Concentration-response titration points for each compound were fitted to the Hill equation yielding concentrations of half-maximal stimulation (EC50) and maximal response (efficacy) values.
qHTS protocol for TR-beta beta-lactamase assay in agonist mode
[Step] [Parameter] [Value] [Description]
1. Reagent; 6 uL; 2500 cells/well
2. Incubation; 37 C for 4 hrs
- Dose response; start 3.8 uM, 1:3 dilutions, duplicates in first column
- Two columns of each 10 and 0.4 nM (finals) concentrations.
5. Incubation; 37 C for 18 hrs
6. Detection reagent; 1 uL of CCF4-dye
7. Incubation; RT for 2 hrs
8. Detection; Fluorescence; Envision plate reader
For orientation: In qHTS, concentration-response curves come from the screen itself.
For `C=C(C)C(=O)OCCCCCCCCCCCC`, the “activation” value is -5.54%.

With `CN(C)Cc1cc(CN(C)C)c(O)c(CN(C)C)c1`, the “activation” value is 4.17%.

With `CCCCC(CC)COC(=O)c1ccc(C(=O)OCC(CC)CCCC)cc1` (stereo not given), the “activation” value was 0%.

As to `O=C(O)CCCCCCCCCCC(=O)O`, the “activation” value was -4.84%.

For `CCCCOCCOCCOC(=O)CCCCC(=O)OCCOCCOCCCC`, the “activation” value is -2.81%.

With `C=C(C)C(=O)OCCOC(=O)C(=C)C`, the “activation” value was -3.5%.

As for `CCCCCCC(O)CCCCCCCCCCC(=O)OC` (stereo not given), the “activation” value was -8.63%.

Consider `CCCCOCCOCCO`, for which the “activation” value is 0%.

For the molecule `CCCCNS(=O)(=O)c1ccccc1`, the “activation” value is -6.74%.

On to `C=C(C)C(=O)OCCCCCCCCCCCCCCCC`, for which the “activation” value was -3.66%.

Consider `CCc1c(C(=O)O)c(=O)cnn1-c1ccc(Cl)cc1`, for which the “activation” value was -2.93%.

As to `CCCN(CCC)c1c([N+](=O)[O-])cc(C(F)(F)F)c(N)c1[N+](=O)[O-]`, the “activation” value is -6.59%.

As for `Oc1ccc(Nc2ccccc2)cc1`, the “activation” value is -16.9%.

Consider `c1cc2ccc3ccc4ccc5cccc6c(c1)c2c3c4c56`, for which the Potency was 25.1 µM (active).

For the molecule `Oc1ccc(C(c2ccc(O)cc2)C(Cl)(Cl)Cl)cc1`, the “activation” value is -7.78%.

`CCOC(=O)CCCCCCCCC(=O)OCC`: the “activation” value was 1.47%.

Turning to `OCC(CO)(CO)COCC(CO)(CO)CO`, the “activation” value is -10.7%.

For the molecule `COC(=O)c1cccc(C(=O)OC)c1`, the “activation” value was -5.13%.

For `Cc1nn(C)c(Oc2ccccc2)c1/C=N/OCc1ccc(C(=O)OC(C)(C)C)cc1`, the “activation” value was -10.4%.

`Cl[Si](Cl)(c1ccccc1)c1ccccc1`: the “activation” value was -5.84%.

For the molecule `CCCCCCCCCCCCCCCCN(C)C`, the “activation” value was 1.2%.

`CC(C)C(=O)OCC(C)(C)C(O)C(C)C` (stereo not given): the “activation” value is -2.73%.

As for `C=C(C)C(=O)OCC[N+](C)(C)C`, the “activation” value was -4.58%.

Turning to `O=C=NC1CCC(CC2CCC(N=C=O)CC2)CC1` (stereo not given), the “activation” value is -6.06%.

Consider `C=C[Si](C)(C)O[Si](C)(C)C=C`, for which the “activation” value is -5.96%.

With `S=C(S)NCCNC(=S)S`, the “activation” value is -3.6%.

As to `O=S(=O)(O)c1ccc(N=Nc2cc(S(=O)(=O)O)c3ccccc3c2O)c2ccccc12`, the “activation” value was 1.1%.

As to `c1ccc2c(c1)Cc1ccccc1-2`, the “activation” value is 4.11%.

Turning to `S=C([S-])NCCNC(=S)[S-].[Mn+2]`, the Potency result is “inactive”.

Take `O=C(Cl)c1cc(Cl)cc(Cl)c1`: the “activation” value is -15.4%.

For the molecule `CCCCCCCCCCCCCCO`, the “activation” value was -2.62%.

Consider `CCCCCCCCCCCC[N+](C)(C)[O-]`, for which the “activation” value is 17.3%.

Regarding `CC(C)CCCCCOC(=O)CS`, the “activation” value is 3.56%.

Consider `CC(=O)OC(C)(C)C1CC=C(C)CC1` (stereo not given), for which the “activation” value was -1.79%.

For `NNS(=O)(=O)c1ccc(Oc2ccc(S(=O)(=O)NN)cc2)cc1`, the “activation” value was -3.66%.

Turning to `O=S(=O)(O)c1cc(S(=O)(=O)O)c2c(N=Nc3ccccc3)c(O)ccc2c1`, the “activation” value was 6.31%.

Consider `C[Si]1(C)O[Si](C)(C)O[Si](C)(C)O1`, for which the “activation” value is 3.66%.

As for `CC(C)(C)[C@H](O)[C@H](Cc1ccc(Cl)cc1)n1cncn1`, the Potency entry was “inactive”.

Consider `c1ccc2c(c1)ccc1c3ccccc3ccc21`, for which the “activation” value is 13.2%.

For the molecule `CCCCCCCCCCCCCCC`, the “activation” value was -3.05%.
